Results published in PubChem BioAssay AID1069 (NMMLSC, 2008).
Values without a mark were called inactive. Active and inactive are the calls of the source.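 The calls were made as follows: active = high combined rank on largest and smallest cell-count-weighted shift across three tests, rank score above 45, floors 50 and 25 (some results past the limit were not filed as active); inactive = the rest.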

Assay: LNCaP granularity increase inducers, single-point recheck – cell-based, side scatter shift, flow cytometry, confirmation (AID 1069);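 also: LNCaP human prostate cancer cells in low-serum medium with charcoal-stripped FBS; percent of cells with raised granularity gated so DMSO controls show 10%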
Conditions: LNCaP differentiation, 4 d, at 100 µM, stronger effect = higher value
For `Cc1cc(N2CCC(N(C)C3CCCC3)CC2)nc2cc(O)ccc12`, the side scatter shift was 65.4%.
`Cc1ccc(Nc2cc(=O)n(C3CCCCC3)c(=O)[nH]2)cc1C` showed a side scatter shift of 0%.
Molecule `CCOC(=O)C1CCN(S(=O)(=O)c2ccc(-c3nc4ccccc4s3)s2)CC1` has a side scatter shift of 25.7%.
`Cc1ccccc1-c1nc(CN2CCCC(C(=O)NCc3cccnc3)C2)c(C)o1` (stereo not given) showed a side scatter shift of 13.7%.
For `COc1ccccc1N1CCN(Cc2cc(Br)c(O)c3ncccc23)CC1`, the side scatter shift was 35.3%.
In the case of `COC(=O)c1ccccc1S(=O)(=O)N(Cc1cc2cc3c(cc2[nH]c1=O)OCO3)C1CCCCC1`, the side scatter shift is reported as 50%.
For `CCOC(=O)C1CCN(c2nc3ccccc3nc2C(C#N)C(=O)OCCOC)CC1` (stereo not given), the side scatter shift was 11.8%.
With `COc1ccc(Nc2nc(N3CCCC3)c3ccccc3n2)cc1` the side scatter shift was 14%.
For `Cc1cc(N2CCN(C)CC2)nc2ccc(NC(=O)c3ccc4c(c3)OCO4)cc12`, the side scatter shift was 71.9% (active).
`COc1ccc(/C=N/c2nc3ccccc3n2C)cc1OC` gave a side scatter shift of 10%.
Molecule `Cc1ccccc1CN1CCN(CC(=O)NCCCN2CCN(c3ccc(F)cc3)CC2)C1=O` has a side scatter shift of 3.3%.
`CCSc1nnc(Cn2c(=O)sc3ccccc32)n1-c1ccccc1C` showed a side scatter shift of 20.5%.
In the case of `COc1ccc(CCNC(=O)C2CCN(Cc3nc(-c4ccccc4C)oc3C)CC2)cc1OC`, the side scatter shift is reported as 0%.
With `CCOC(=O)c1c(C)[nH]c(C(=O)COC(=O)C2CC2C)c1C` (stereo not given) the side scatter shift was 24.3% (active).
For `CCCCCn1c(=N)n(CC(O)COc2ccccc2OC)c2ccccc21` (stereo not given), the side scatter shift was 15%.
